Test results published in PubChem BioAssay AID1159580 (chemical genetic matrix, 2015).
About 2,000 (36%) of roughly 5,500 compounds were called active. Inconclusive results (about 18%) are left out. Cut-off read from the data, not from the text of the source: active = normalized growth mostly below about 0.91 (no sharp cut-off); inconclusive = no clear call, values can overlap the other calls; inactive = mostly above about 0.92. Some of the results follow.

Assay: chemical genetic growth profiling, strain panel (AID 1159580);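 note: tested at 20 µM; growth read once vehicle control cultures reached saturation at 30 °C; 1 = growth at the plate median or of vehicle wells; lower values mean less growth of the strain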
Conditions: S. cerevisiae deletion strains, growth OD

Measured: normalized growth

CCn1cnc2c(Nc3cccc(Cl)c3)nc(N[C@@H]3CCCC[C@@H]3N)nc21
inactive: locus YAL013W, strain DEP1, active compounds read low 0.985 | locus YAL040C, strain CLN3, active compounds read low 1.02 | locus YCL061C, strain MRC1 (second series), active compounds read low 0.998 | locus YDR363W, strain ESC2, active compounds read low 0.993 | locus YER002W, strain NOP16, active compounds read low 1.03 | locus YGR078C, strain PAC10, active compounds read low 1.01 | locus YGR229C, strain SMI1, active compounds read low 0.993 | locus YMR263W, strain SAP30, active compounds read low 1 | locus YNL175C, strain NOP13, active compounds read low 1.08 | locus YNL224C, strain SQS1, active compounds read low 1.04 | locus YOR083W, strain WHI5 (second series), active compounds read low 0.991 | locus YPL241C, strain CIN2, active compounds read low 1.01
